{"source": "PubChem BioAssay (NCATS)", "note": "Calls of active or inactive are those of the source. The call rests on the fitted dose curve; in most records, active means well fitted inhibition curve with a large enough effect; inconclusive means small, poorly fitted or top-dose-only effect; inactive means flat fitted curve, though single readings scatter.", "data": [{"molecular_target": "Phosphoglycerate kinase, glycosomal (Trypanosoma brucei brucei) (UniProt P07378)", "sequence (P07378 whole entry, looked up)": "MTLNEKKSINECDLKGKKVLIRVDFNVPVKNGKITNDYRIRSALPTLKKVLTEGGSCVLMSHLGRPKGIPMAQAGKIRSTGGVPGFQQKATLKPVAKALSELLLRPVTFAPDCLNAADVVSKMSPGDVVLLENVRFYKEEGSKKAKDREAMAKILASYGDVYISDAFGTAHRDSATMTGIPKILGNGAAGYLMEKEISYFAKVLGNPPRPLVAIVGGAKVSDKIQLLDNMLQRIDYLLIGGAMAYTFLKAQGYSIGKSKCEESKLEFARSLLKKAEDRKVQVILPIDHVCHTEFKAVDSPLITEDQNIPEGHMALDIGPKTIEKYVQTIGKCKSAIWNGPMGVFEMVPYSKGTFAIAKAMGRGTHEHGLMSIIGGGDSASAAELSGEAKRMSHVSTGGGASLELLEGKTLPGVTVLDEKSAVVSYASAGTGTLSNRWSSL", "test": "qHTS Validation Assay to Find Inhibitors of Phosphoglycerate Kinase (AID 504547)", "conditions": "enzymatic PGK inhibition, coupled luminescence read-out; series mostly up to 57.5 µM", "how_it_was_run": "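Substrate/PGK mix plus compound; reaction started with GAPDH (100nM final) to form 1,3-BPG; 60 min RT; Kinase-Glo Plus 10 min; luminescence. TEA 100mM pH 7.6, MgCl2 5mM, Tween-20 0.01%.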", "values": [{"smiles": "CC(C)[N+](C)(CCOC(=O)C1c2ccccc2Oc2ccccc21)C(C)C", "outcome": "inactive"}, {"smiles": "CC1=NS(=O)(=O)c2cc(Cl)ccc2N1", "outcome": "inactive"}, {"smiles": "NC1=NCC2c3ccccc3Cc3ccccc3N12", "note": "(stereo not given)", "outcome": "inactive"}, {"smiles": "O=C(O)CN(CCOCCOCCN(CC(=O)O)CC(=O)O)CC(=O)O", "outcome": "inactive"}, {"smiles": "CCO/C([O-])=N/c1c[n+](N2CCOCC2)no1", "outcome": "inactive"}, {"smiles": "CNCCC(Oc1ccccc1OC)c1ccccc1", "note": "(stereo not given)", "outcome": "inactive"}, {"smiles": "C[N+](C)(C)CCOC(=O)CCC(=O)OCC[N+](C)(C)C", "outcome": "inactive"}, {"smiles": "CCN(CC)CCCN(c1ccccc1)C1Cc2ccccc2C1", "outcome": "inactive"}, {"smiles": "CCCN(CCC)CCc1cccc2c1CC(=O)N2", "outcome": "inactive"}, {"smiles": "C[C@@H](O)[C@H]1C(=O)N2C(C(=O)O)=C(SCCN=CN)C[C@H]12", "outcome": "inactive"}, {"smiles": "CCN1CCC[C@H]1CNC(=O)c1c(O)c(Cl)cc(Cl)c1OC", "outcome": "inactive"}, {"smiles": "CC(C)COCC(CN(Cc1ccccc1)c1ccccc1)N1CCCC1", "note": "(stereo not given)", "outcome": "inactive"}, {"smiles": "CC(C)(Oc1ccc(CCNC(=O)c2ccc(Cl)cc2)cc1)C(=O)O", "outcome": "inactive"}, {"smiles": "CN1C(=O)CC[C@H]1c1cccnc1", "outcome": "inactive"}, {"smiles": "Cc1nc2ccccn2c(=O)c1CCN1CCC(C(=O)c2ccc(F)cc2)CC1", "outcome": "inactive"}, {"smiles": "NC(=O)c1cn(Cc2c(F)cccc2F)nn1", "outcome": "inactive"}, {"smiles": "CCCCCCCC/C=C\\CCCCCCCC(=O)NCc1ccc(O)c(OC)c1", "outcome": "inactive"}, {"smiles": "CN(C(=O)CCCOc1ccc2[nH]c(=O)ccc2c1)C1CCCCC1", "outcome": "inactive"}, {"smiles": "CSc1ccc(C(=O)c2[nH]c(=O)[nH]c2C)cc1", "outcome": "inactive"}, {"smiles": "C[C@]12CC[C@@H]3c4ccc(O)cc4C[C@@H](CCCCCCCCCS(=O)CCCC(F)(F)C(F)(F)F)[C@H]3[C@@H]1CC[C@@H]2O", "note": "(stereo not given in full)", "outcome": "inactive"}, {"smiles": "CC(=O)[C@@]1(O)CC[C@H]2[C@@H]3CCC4=CC(=O)CC[C@]4(C)[C@H]3CC[C@@]21C", "outcome": "inactive"}, {"smiles": "CCCCCN(CCCCC)C(=O)C(CCC(=O)O)NC(=O)c1ccc(Cl)c(Cl)c1", "note": "(stereo not given)", "outcome": "inactive"}, {"smiles": "O=C(CCNNC(=O)c1ccncc1)NCc1ccccc1", "outcome": "inactive"}, {"smiles": "COCCc1ccc(OCC(O)CNC(C)C)cc1", "note": "(stereo not given)", "outcome": "inactive"}, {"smiles": "c1ccc2c(c1)CCCC2C1=NCCN1", "note": "(stereo not given)", "outcome": "inactive"}, {"smiles": "Cc1cccc(C)c1NC(=O)C(C)N", "note": "(stereo not given)", "outcome": "inactive"}, {"smiles": "OC(CCN1CCCCC1)(c1ccccc1)C1CCCCC1", "note": "(stereo not given)", "outcome": "inactive"}, {"smiles": "CCn1ccnc1CC1COc2ccccc2O1", "note": "(stereo not given)", "outcome": "inactive"}, {"smiles": "CCCN(CCC)C(=O)C(CCC(=O)O)NC(=O)c1ccccc1", "note": "(stereo not given)", "outcome": "inactive"}, {"smiles": "Cc1ccc(S(=O)(=O)NC(=O)NN2CCCCCC2)cc1", "outcome": "inactive"}, {"smiles": "CCCOc1ccccc1-c1nc2n[nH]nc2c(=O)[nH]1", "outcome": "inactive"}, {"smiles": "NC(=O)c1ncn([C@@H]2O[C@H](CO)[C@@H](O)[C@H]2O)c1O", "outcome": "inactive"}, {"smiles": "CCc1cccc(N(C)C(N)=Nc2cccc3ccccc23)c1", "outcome": "inactive"}, {"smiles": "C[n+]1cc2c3c(ccc2c2ccc4cc5c(cc4c21)OCO5)OCO3", "outcome": "inactive"}, {"smiles": "Cc1nc2sccn2c(=O)c1CCN1CCC(=C(c2ccc(F)cc2)c2ccc(F)cc2)CC1", "outcome": "inactive"}]}]}
